{"source": "the supplement of paper PMC3414501", "key": {"[1]": {"tested_on": "S. cerevisiae SK1 pCDA2-eGFP (USY613), sporulating", "assay": "CDA2-GFP sporulation assay sensitivity score (z-score vs DMSO controls); higher = stronger inhibition of sporulation, active = hit call of the paper"}, "[2]": {"tested_on": "S. cerevisiae AD1-9 (efflux-pump deficient), vegetative growth in YPD", "assay": "growth sensitivity score (doubling time z-score vs DMSO controls); higher = slower growth, strongly negative scores also mark growth inhibition (complete suppression), active = hit call of the paper", "summary_of_the_method": "(§1)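 Saccharomyces cerevisiae strains BY4741 and AD1-9 were seeded in rich medium in microtiter plates at an OD600 of 0.065. Compounds were added at a 1:100 dilution of DMSO stock. Optical density was read every 15 min for 24 hours on a Tecan GENios reader. Average doubling time was the time taken to reach a set generation point divided by generation number, and the growth sensitivity score was (compound mean − DMSO-control mean)/DMSO-control SD, using eight DMSO controls per experiment.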"}, "[3]": {"tested_on": "S. cerevisiae BY4741 (wild-type), vegetative growth in YPD", "assay": "growth sensitivity score (doubling time z-score vs DMSO controls); higher = slower growth, strongly negative scores also mark growth inhibition (complete suppression), active = hit call of the paper", "summary_of_the_method": "as §1"}, "[4]": {"details": "stock concentration (mM, diluted 1:100): 10"}, "[5]": {"details": "stock concentration (mM, diluted 1:100): 7.6"}, "[6]": {"details": "stock concentration (mM, diluted 1:100): 10.1"}, "[7]": {"details": "stock concentration (mM, diluted 1:100): 7.3"}, "[8]": {"details": "stock concentration (mM, diluted 1:100): 11.3"}, "[9]": {"details": "stock concentration (mM, diluted 1:100): 19.9"}, "[10]": {"details": "stock concentration (mM, diluted 1:100): 7.7"}}, "note": "Structures can show the parent of a compound that is named as a salt.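 Wherever CDA2-GFP sporulation assay sensitivity score (z-score vs DMSO controls) is given: active if sensitivity score above 5.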", "data": [{"smiles": "C[C@]12CC[C@H]3[C@@H](CCC4=CC(=O)CC[C@@]43C)[C@@H]1CC[C@@H]2O", "note": "[Testosterone]", "values": [{"measurement": "CDA2-GFP sporulation assay sensitivity score", "setting": "[1]; [4]", "result": "21.1 (active)"}, {"measurement": "growth sensitivity score", "setting": "[2]; [4]", "result": "44.5 (active)"}, {"measurement": "growth sensitivity score", "setting": "[3]; [4]", "result": "4.61 (active)"}]}, {"smiles": "CC(O)(CS(=O)(=O)c1ccc(F)cc1)C(=O)Nc1ccc(C#N)c(C(F)(F)F)c1", "note": "(stereo not drawn) [Bicalutamide]", "values": [{"measurement": "CDA2-GFP sporulation assay sensitivity score", "setting": "[1]; [4]", "result": "0.41 (inactive)"}, {"measurement": "growth sensitivity score", "setting": "[3]; [4]", "result": "0.66 (inactive)"}]}, {"smiles": "CN1CC[C@]23CCCC[C@H]2[C@H]1Cc1ccc(O)cc13", "note": "[Levorphanol tartrate]", "values": [{"measurement": "CDA2-GFP sporulation assay sensitivity score", "setting": "[1]; [5]", "result": "-2.67 (inactive)"}, {"measurement": "growth sensitivity score", "setting": "[2]; [5]", "result": "-1.11 (inactive)"}, {"measurement": "growth sensitivity score", "setting": "[3]; [5]", "result": "-0.24 (inactive)"}]}, {"smiles": "CCCCC/C=C\\C/C=C\\C/C=C\\C/C=C\\CCCC(=O)Nc1ccc(O)cc1", "values": [{"measurement": "CDA2-GFP sporulation assay sensitivity score", "setting": "[1]; [4]", "result": "-4.74 (inactive)"}, {"measurement": "growth sensitivity score", "setting": "[3]; [4]", "result": "2.55 (active)"}]}, {"smiles": "CC(NC(C)(C)C)C(=O)c1cccc(Cl)c1", "note": "(stereo not drawn) [Amfebutamone hydrochloride]", "values": [{"measurement": "CDA2-GFP sporulation assay sensitivity score", "setting": "[1]; [6]", "result": "0.84 (inactive)"}, {"measurement": "growth sensitivity score", "setting": "[2]; [6]", "result": "0.01 (inactive)"}, {"measurement": "growth sensitivity score", "setting": "[3]; [6]", "result": "-0.7 (inactive)"}]}, {"smiles": "CC[C@@H](C(N)=O)N1CCCC1=O", "note": "[Levetiracetam]", "values": [{"measurement": "CDA2-GFP sporulation assay sensitivity score", "setting": "[1]; [6]", "result": "1.7 (inactive)"}, {"measurement": "growth sensitivity score", "setting": "[2]; [6]", "result": -2.51}, {"measurement": "growth sensitivity score", "setting": "[3]; [6]", "result": "-1.26 (inactive)"}]}, {"smiles": "C[C@]12CCC(=O)C=C1CC[C@@H]1[C@@H]2CC[C@@]2(C)[C@H]1CC[C@]2(C)O", "note": "[Methyltestosterone]", "values": [{"measurement": "CDA2-GFP sporulation assay sensitivity score", "setting": "[1]; [4]", "result": "3.87 (inactive)"}, {"measurement": "growth sensitivity score", "setting": "[2]; [4]", "result": "32.3 (active)"}, {"measurement": "growth sensitivity score", "setting": "[3]; [4]", "result": "3.83 (active)"}]}, {"smiles": "CN1[C@@H]2CC(OC(=O)[C@H](CO)c3ccccc3)C[C@H]1[C@@H]1O[C@@H]12", "note": "(stereo partly drawn)", "values": [{"measurement": "CDA2-GFP sporulation assay sensitivity score", "setting": "[1]; [7]", "result": "-0.1 (inactive)"}, {"measurement": "growth sensitivity score", "setting": "[2]; [7]", "result": "-1.56 (inactive)"}, {"measurement": "growth sensitivity score", "setting": "[3]; [7]", "result": "-0.06 (inactive)"}]}, {"smiles": "CS(=O)(=O)Nc1ccc(Cc2noc(-c3ccc4[nH]cc(CCN)c4c3)n2)cc1", "values": [{"measurement": "CDA2-GFP sporulation assay sensitivity score", "setting": "[1]; [4]", "result": "2.55 (inactive)"}, {"measurement": "growth sensitivity score", "setting": "[2]; [4]", "result": "-0.07 (inactive)"}, {"measurement": "growth sensitivity score", "setting": "[3]; [4]", "result": "0.39 (inactive)"}]}, {"smiles": "CC(C)CC(N(C)C)C1(c2ccc(Cl)cc2)CCC1", "note": "(stereo not drawn) [Sibutramine]", "values": [{"measurement": "CDA2-GFP sporulation assay sensitivity score", "setting": "[1]; [8]", "result": "3.27 (inactive)"}, {"measurement": "growth sensitivity score", "setting": "[2]; [8]", "result": "5.47 (active)"}, {"measurement": "growth sensitivity score", "setting": "[3]; [8]", "result": "3.69 (active)"}]}, {"smiles": "Cc1ccc(-c2nc3ccc(C)cn3c2CC(=O)N(C)C)cc1", "note": "[Zolpidem tartrate]", "values": [{"measurement": "CDA2-GFP sporulation assay sensitivity score", "setting": "[1]; [9]", "result": "1.79 (inactive)"}, {"measurement": "growth sensitivity score", "setting": "[2]; [9]", "result": "-1.48 (inactive)"}, {"measurement": "growth sensitivity score", "setting": "[3]; [9]", "result": "-0.6 (inactive)"}]}, {"smiles": "COc1cccc(C2(O)CCCCC2CN(C)C)c1", "note": "(stereo not drawn) [Tramadol]", "values": [{"measurement": "CDA2-GFP sporulation assay sensitivity score", "setting": "[1]; [4]", "result": "0.06 (inactive)"}, {"measurement": "growth sensitivity score", "setting": "[2]; [4]", "result": "-0.93 (inactive)"}, {"measurement": "growth sensitivity score", "setting": "[3]; [4]", "result": "-0.39 (inactive)"}]}, {"smiles": "CCC(COC(=O)c1cc(OC)c(OC)c(OC)c1)(c1ccccc1)N(C)C", "note": "(stereo not drawn) [Trimebutine maleate]", "values": [{"measurement": "CDA2-GFP sporulation assay sensitivity score", "setting": "[1]; [10]", "result": "0.35 (inactive)"}, {"measurement": "growth sensitivity score", "setting": "[2]; [10]", "result": "3.33 (active)"}, {"measurement": "growth sensitivity score", "setting": "[3]; [10]", "result": "0.59 (inactive)"}]}, {"smiles": "O=c1c2ccccc2[se]n1-c1ccccc1", "note": "[Ebselen]", "values": [{"measurement": "growth sensitivity score", "setting": "[2]; [4]", "result": -16.9}]}, {"smiles": "CN1C(=O)COc2c(C(=O)NC3CN4CCC3CC4)cc(Cl)cc21", "note": "(stereo not drawn) [Azasetron]", "values": [{"measurement": "growth sensitivity score", "setting": "[2]; [4]", "result": "-0.58 (inactive)"}, {"measurement": "growth sensitivity score", "setting": "[3]; [4]", "result": "-0.56 (inactive)"}]}, {"smiles": "C=C(C)CN1CC[C@]23c4c5ccc(O)c4O[C@H]2c2[nH]c4ccccc4c2C[C@@]3(O)C1C5", "values": [{"measurement": "CDA2-GFP sporulation assay sensitivity score", "setting": "[1]; [6]", "result": "4.94 (inactive)"}, {"measurement": "growth sensitivity score", "setting": "[2]; [6]", "result": "11.1 (active)"}, {"measurement": "growth sensitivity score", "setting": "[3]; [6]", "result": "0.61 (inactive)"}]}, {"smiles": "COc1ccc2[nH]cc(CCN)c2c1", "note": "[5-Methoxytryptamine]", "values": [{"measurement": "CDA2-GFP sporulation assay sensitivity score", "setting": "[1]; [4]", "result": "3.61 (inactive)"}, {"measurement": "growth sensitivity score", "setting": "[2]; [4]", "result": "-1.13 (inactive)"}, {"measurement": "growth sensitivity score", "setting": "[3]; [4]", "result": "0.09 (inactive)"}]}, {"smiles": "c1cncc([C@@H]2CCCN2)c1", "note": "[Nornicotine]", "values": [{"measurement": "CDA2-GFP sporulation assay sensitivity score", "setting": "[1]; [4]", "result": "2.1 (inactive)"}, {"measurement": "growth sensitivity score", "setting": "[2]; [4]", "result": "-0.25 (inactive)"}, {"measurement": "growth sensitivity score", "setting": "[3]; [4]", "result": "0.91 (inactive)"}]}, {"smiles": "C[C@]12CC[C@H]3[C@@H](CCC4=CC(=O)CC[C@@H]43)[C@@H]1CC[C@@H]2O", "note": "[19-Nortestosterone]", "values": [{"measurement": "CDA2-GFP sporulation assay sensitivity score", "setting": "[1]; [4]", "result": "1.91 (inactive)"}, {"measurement": "growth sensitivity score", "setting": "[2]; [4]", "result": "5.3 (active)"}, {"measurement": "growth sensitivity score", "setting": "[3]; [4]", "result": "2.24 (active)"}]}, {"smiles": "N=C(NCc1ccc(Cl)cc1)SCCCc1c[nH]cn1", "note": "[Clobenpropit]", "values": [{"measurement": "CDA2-GFP sporulation assay sensitivity score", "setting": "[1]; [4]", "result": "1.25 (inactive)"}, {"measurement": "growth sensitivity score", "setting": "[2]; [4]", "result": "0.21 (inactive)"}, {"measurement": "growth sensitivity score", "setting": "[3]; [4]", "result": "0.09 (inactive)"}]}, {"smiles": "C[C@]12C/C(=C/O)C(=O)C[C@@H]1CC[C@@H]1[C@@H]2CC[C@@]2(C)[C@H]1CC[C@]2(C)O", "note": "[Oxymetholone]", "values": [{"measurement": "CDA2-GFP sporulation assay sensitivity score", "setting": "[1]; [6]", "result": "1.28 (inactive)"}, {"measurement": "growth sensitivity score", "setting": "[3]; [6]", "result": "9.13 (active)"}]}, {"smiles": "CC(C)CC(N(C)C)C1(c2ccc(Cl)cc2)CCC1", "note": "(stereo not drawn) [Sibutramine hydrochloride]", "values": [{"measurement": "CDA2-GFP sporulation assay sensitivity score", "setting": "[1]; [4]", "result": "8.57 (inactive)"}, {"measurement": "growth sensitivity score", "setting": "[2]; [4]", "result": "6.62 (active)"}, {"measurement": "growth sensitivity score", "setting": "[3]; [4]", "result": "1.85 (inactive)"}]}, {"smiles": "COC(=O)N1CCN(C(=O)Cc2ccc(Cl)c(Cl)c2)C(CN2CCCC2)C1", "note": "(stereo not drawn)", "values": [{"measurement": "CDA2-GFP sporulation assay sensitivity score", "setting": "[1]; [4]", "result": "3.34 (inactive)"}, {"measurement": "growth sensitivity score", "setting": "[2]; [4]", "result": "-1.16 (inactive)"}, {"measurement": "growth sensitivity score", "setting": "[3]; [4]", "result": "-1.35 (inactive)"}]}]}
